{
  "source": "ChEMBL document CHEMBL3988442",
  "about": "“University of Dundee, Small-Polar-MMV Screening Library” (2021)",
  "note": "The campaign covered roughly 48,000 compounds. About 13,000 (27%) showed an effect of 50% or more. Some of the results follow.",
  "data": [
    {"system": "Wolbachia pipientis", "assay": "Anti-Wolbachia Cell-Based Screen", "format": "functional", "parameters": "scale not given: in the data most compounds retested in dose-response had high values", "conditions": "5 µM", "units": {"Percent Effect": "%"}, "values": [
      {"molecule": "CS(=O)(=O)c1cccc(S(=O)(=O)NC(=O)CCC2CCCCC2)c1", "Percent Effect": -13.77},
      {"molecule": "Cc1ccc(CN2CCOC3(CCN(C(=O)N4CCCC4)CC3)C2)cc1.O=C(O)C(F)(F)F", "Percent Effect": -8.825},
      {"molecule": "Cc1ccccc1NC1CCN(C(=O)CCc2ccco2)CC1", "Percent Effect": 99.83},
      {"molecule": "COCc1nc2n(n1)CCCC2Nc1nc(C)ns1", "note": "(stereo not given)", "Percent Effect": -20.01},
      {"molecule": "CC(CNC(=O)c1cccnc1O)Cn1cccn1", "note": "(stereo not given)", "Percent Effect": -0.5981},
      {"molecule": "O=C(COCC1CC1)N1CCCC(n2cncn2)C1", "note": "(stereo not given)", "Percent Effect": 10.78},
      {"molecule": "Cc1ccc(NC2CCN(C(=O)c3cnn(C(C)(C)C)c3)CC2)nn1", "Percent Effect": 89.59},
      {"molecule": "O=C(NCc1ccco1)c1cc(N2CC[C@@H](O)C2)ccn1", "Percent Effect": 15.64},
      {"molecule": "COCCNC(=O)NC1(c2nc(C)no2)CCCCC1", "Percent Effect": -1.61},
      {"molecule": "COc1cc2nc(C)sc2cc1NC(=O)CN(C)C(C)C", "Percent Effect": -15.43},
      {"molecule": "Cc1ccc(CN2CC3(CCN(S(=O)(=O)c4ccccc4)C3)C2)o1", "Percent Effect": -20.52},
      {"molecule": "CC1CN(C(=O)c2cc(=O)[nH]c3ccc(F)cc23)CCO1", "note": "(stereo not given)", "Percent Effect": 4.129},
      {"molecule": "Cc1ccc(CNCc2c[nH]nc2C(C)(C)C)c(OC2CCOC2)c1", "note": "(stereo not given)", "Percent Effect": 13.41},
      {"molecule": "COCCN1CCN(Cc2nnc(-c3occc3C)o2)CC1", "Percent Effect": 0.1537},
      {"molecule": "Cc1cccc(N2CCN(CCNC(=O)C(C)n3cncn3)CC2)c1", "note": "(stereo not given)", "Percent Effect": 8.571},
      {"molecule": "CCc1cnc(CN(C)C(=O)Nc2cnc3c(c2)c(C)nn3C)s1", "Percent Effect": -8.075},
      {"molecule": "O=C1CC2(CCN(C(=O)c3ccccn3)C2)Nc2ccccc2N1", "note": "(stereo not given)", "Percent Effect": 110.2},
      {"molecule": "Cc1ccc(CCCC(=O)N(C)CCN2CCOCC2)cc1", "Percent Effect": -4.729},
      {"molecule": "CCC1CN(CCCO)c2ccccc2O1", "note": "(stereo not given)", "Percent Effect": 49.62},
      {"molecule": "CNC(=O)[C@@H](C1CCCCC1)N1CCC[C@H]1C(=O)N(C)CCN(C)C.Cl.Cl", "Percent Effect": 6.649},
      {"molecule": "Cc1c[nH]nc1C1CCCN1Cc1ccncc1", "note": "(stereo not given)", "Percent Effect": 100.6},
      {"molecule": "Cc1ccc(C(=O)N2CCN(CCCSCC#N)CC2)cc1F", "Percent Effect": 105.3},
      {"molecule": "O=C(NCCc1ccccn1)NC1CCN(c2ccccc2)C1=O", "note": "(stereo not given)", "Percent Effect": 10.23},
      {"molecule": "COC(=O)Nc1cccc(C(=O)N(C)Cc2cccc(O)c2)c1", "Percent Effect": 89.16},
      {"molecule": "CN(C)CCNC(=O)c1nc2c(o1)CN(c1ncccn1)C2", "Percent Effect": -6.07},
      {"molecule": "CNS(=O)(=O)c1cccc(C(C)NCc2nccn2C(C)C)c1", "note": "(stereo not given)", "Percent Effect": -13.68},
      {"molecule": "O=C(CC(F)(F)F)N1C[C@@H]2CC[C@H](C1)N(Cc1ccccc1)C2=O", "Percent Effect": -3.015},
      {"molecule": "O=C(CC1CCCC1)N1CCN2C[C@@H](CO)[C@H](c3ccccc3)[C@H]2C1", "Percent Effect": 76.76},
      {"molecule": "O=C(CC1CCCC1)NCCn1ccc(-c2ccccn2)n1", "Percent Effect": -10.47},
      {"molecule": "CN(CCO)c1nc(-c2ccccn2)nc2c1CCNC2", "Percent Effect": -7.259},
      {"molecule": "Cc1cc(-c2cc(F)ccc2C(=O)O)nc(C2CCCN(C)C2)n1", "note": "(stereo not given)", "Percent Effect": 126.1},
      {"molecule": "CC(C)NC(=O)N1CCOC2(CCCN(c3cccc(C#N)c3)C2)C1", "note": "(stereo not given)", "Percent Effect": -9.45},
      {"molecule": "CCC(C)(CNC(=O)Nc1nncs1)N1CCOCC1", "note": "(stereo not given)", "Percent Effect": -7.544},
      {"molecule": "O=C1CC2(CCN(c3nncs3)C2)CN1c1cccc(F)c1", "note": "(stereo not given)", "Percent Effect": 96.11},
      {"molecule": "CC(O)CN1CCN(C(=O)c2cccn2Cc2ccncc2)CC1", "note": "(stereo not given)", "Percent Effect": -5.756},
      {"molecule": "CCN1N=C(C(=O)N2CCCC(c3nc(C)c(C)s3)C2)CCC1=O", "note": "(stereo not given)", "Percent Effect": 92.25},
      {"molecule": "Cc1nc(C)c(C(=O)N(C)Cc2cnn(C)c2)s1", "Percent Effect": -4.031},
      {"molecule": "CN(C)C[C@H]1OC[C@@H]2CN(C(=O)NCc3cccc(F)c3)CC[C@@H]21.O=C(O)C(F)(F)F", "Percent Effect": -10.24},
      {"molecule": "CCC(CC)c1cc(CNC(=O)N2CCCC(N(C)C)C2)on1", "note": "(stereo not given)", "Percent Effect": -19.35},
      {"molecule": "Cc1nc(NCCSc2cnn[nH]2)c2c(C)noc2n1", "Percent Effect": -13.5},
      {"molecule": "O=C(c1cc(F)ccc1F)C1CCN(C(=O)c2ccccn2)CC1", "Percent Effect": 7.01},
      {"molecule": "CN(C)C(=O)CS(=O)(=O)Cc1ccn(-c2cccc(F)c2)n1", "Percent Effect": 3.991},
      {"molecule": "CSCCC(Nc1nc(C)cc(C)n1)C(=O)NC1CC1", "note": "(stereo not given)", "Percent Effect": 102.4},
      {"molecule": "O=C(CN1CCS(=O)(=O)CC1)NC1CCOc2ccccc21", "note": "(stereo not given)", "Percent Effect": 5.265},
      {"molecule": "Cc1cnn(C2CCCN(C(=O)c3c(C)oc4nc[nH]c(=O)c34)C2)c1", "note": "(stereo not given)", "Percent Effect": -0.5439},
      {"molecule": "Cc1nc(C)c(CNC(=O)NC(c2nnc3n2CCC3)C(C)C)s1", "note": "(stereo not given)", "Percent Effect": -4.122},
      {"molecule": "Cc1cn2c(n1)CCC(NC(=O)c1cnc(C)nc1C(C)C)C2", "note": "(stereo not given)", "Percent Effect": 1.666},
      {"molecule": "CC(NCc1cccc(S(=O)(=O)N(C)C)c1)c1ccccn1", "note": "(stereo not given)", "Percent Effect": -1.385},
      {"molecule": "O=C(CCc1nc(Cl)n[nH]1)N1CCC2(CCCN(CC3CCC3)C2=O)C1", "note": "(stereo not given)", "Percent Effect": -5.22},
      {"molecule": "Cc1nc2c(c(=O)n1C)CCN(Cc1cc3cc[nH]c3cn1)CC2", "Percent Effect": -4.621},
      {"molecule": "CC(C)c1nccn1CCC(=O)N1CCCC1c1cccn1C", "note": "(stereo not given)", "Percent Effect": 1.985},
      {"molecule": "CCc1nnc(Nc2cc(C)nc(C3CCN(c4cnccn4)C3)n2)s1", "note": "(stereo not given)", "Percent Effect": 134.1},
      {"molecule": "CCCc1n[nH]c(C2CN(C(=O)CCCn3cccn3)CCO2)n1", "note": "(stereo not given)", "Percent Effect": -7.162},
      {"molecule": "CN1CCC2(Cc3ccccc3CN(C(=O)CCN)C2)C1", "note": "(stereo not given)", "Percent Effect": 104.1},
      {"molecule": "Cc1cnn(C2CN(C(C)c3nc(-c4ccccc4)no3)C2)c1", "note": "(stereo not given)", "Percent Effect": -0.8523},
      {"molecule": "COc1c(C2CCCN2c2ncnc3sccc23)c(C)nn1C", "note": "(stereo not given)", "Percent Effect": -10.8},
      {"molecule": "CC(Cn1cccn1)NC(=O)NCCCN1CCc2ccccc21", "note": "(stereo not given)", "Percent Effect": -6.742},
      {"molecule": "CC(C)CN1CC(C(=O)NCc2cccnc2-n2cccn2)CC1=O", "note": "(stereo not given)", "Percent Effect": 126},
      {"molecule": "Cc1cc(-c2cnc(NC3CCCC3)nc2-c2ccoc2C)on1", "Percent Effect": -4.074},
      {"molecule": "O=C(NC[C@H]1OC[C@@H](NC2CCC(F)(F)CC2)[C@@H]1O)c1ccccc1", "Percent Effect": -10.21}
    ]}
  ]
}
